# Assay results as given in PubChem BioAssay (NCATS).
# Records with an inconclusive call do not appear. Activity calls are given as the source filed them. Unless noted, the call rests on the fitted dose curve; in most records, active means well fitted curve in the direction sought with a large enough effect; inconclusive means small, poorly fitted or top-dose-only effect, or another doubt; inactive means no such curve, though single readings can be large; an effect the other way counts as inactive or inconclusive.
# Experiments:
# [1] = qHTS to identify inhibitors of the type 1 interferon - major histocompatibility complex class I in skeletal muscle: primary screen against the NCATS Mechanism Interrogation Plate v5.0 (MIPE) Libary (AID 1347411);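 further: plate controls were vehicle for no effect and reference inhibitor for full effect; nearly all actives have a fitted effect of over 65% in size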
# Outline: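 HLA-B HiBit myoblasts, dexamethasone-free medium + 4 ng/ml IFN-b, 24 h compound, 11-pt 1:3 from 46 uM final. Readout: Nano-Glo HiBiT lytic luminescence after 10 min lysis, RT.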
# [2] = NCATS anti-infectives library activity on HEK293 viability as a counter-qHTS vs the C. elegans viability qHTS (AID 1745854); further: on the % scale 0 is the no-effect control and ±100 the full control effect
# Outline: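 CellTiter-Glo luminescence, read on a CCD imager, scored viability of HEK293 cells after 24 hr compound exposure at 37C. Library tested in several concentrations, 1:5 steps, up to 41.7 uM; digitonin served as control.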
# [3] = molecular target: Catechol O-methyltransferase (Homo sapiens) (UniProt P21964); assay: Confirmatory Screen for Target Class Profiling of Small Molecule Inhibitors of Methyltransferases (AID 1745852; calls by dose curve; further: potency means the concentration at half of the fitted maximal effect; on activity change, negative = inhibition: on the % scale 0 is the no-effect control and ±100 the full control effect); conditions: MTase-Glo luminescence, SAH detection, recombinant enzyme; measured here: COMT max response; stronger effect = lower value
# Sequence of Catechol O-methyltransferase (Homo sapiens) (P21964 whole entry, looked up): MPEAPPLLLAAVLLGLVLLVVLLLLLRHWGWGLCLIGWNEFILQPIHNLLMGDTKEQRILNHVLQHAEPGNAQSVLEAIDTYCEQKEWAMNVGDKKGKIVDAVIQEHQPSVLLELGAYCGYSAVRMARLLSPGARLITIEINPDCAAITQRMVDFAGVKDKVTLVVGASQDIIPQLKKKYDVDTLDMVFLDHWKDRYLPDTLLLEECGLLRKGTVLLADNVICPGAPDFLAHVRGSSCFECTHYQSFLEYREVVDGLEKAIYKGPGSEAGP
# [4] = molecular target: Guanidinoacetate N-methyltransferase (Homo sapiens) (UniProt Q14353); assay: as above; conditions: activity change, negative = inhibition: at 57.3 µM (top of the series) unless noted
# [5] = molecular target: Nicotinamide N-methyltransferase (Homo sapiens) (UniProt P40261); assay: as above; conditions: MTase-Glo luminescence, SAH detection, recombinant enzyme; measured here: NNMT max response; stronger effect = lower value
# Sequence of Nicotinamide N-methyltransferase (Homo sapiens) (P40261 whole entry, looked up): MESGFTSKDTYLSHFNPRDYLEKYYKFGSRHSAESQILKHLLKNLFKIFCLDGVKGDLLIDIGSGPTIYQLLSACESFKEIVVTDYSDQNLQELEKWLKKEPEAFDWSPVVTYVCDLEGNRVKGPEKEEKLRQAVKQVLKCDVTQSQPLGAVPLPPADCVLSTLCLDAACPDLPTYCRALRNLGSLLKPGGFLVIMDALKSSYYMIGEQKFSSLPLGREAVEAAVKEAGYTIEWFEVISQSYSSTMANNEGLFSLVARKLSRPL
# [6] = molecular target: Phenylethanolamine N-methyltransferase (Homo sapiens) (UniProt P11086); assay: as above; conditions: MTase-Glo luminescence, SAH detection, recombinant enzyme; measured here: PNMT max response; stronger effect = lower value
# Sequence of Phenylethanolamine N-methyltransferase (Homo sapiens) (P11086 whole entry, looked up): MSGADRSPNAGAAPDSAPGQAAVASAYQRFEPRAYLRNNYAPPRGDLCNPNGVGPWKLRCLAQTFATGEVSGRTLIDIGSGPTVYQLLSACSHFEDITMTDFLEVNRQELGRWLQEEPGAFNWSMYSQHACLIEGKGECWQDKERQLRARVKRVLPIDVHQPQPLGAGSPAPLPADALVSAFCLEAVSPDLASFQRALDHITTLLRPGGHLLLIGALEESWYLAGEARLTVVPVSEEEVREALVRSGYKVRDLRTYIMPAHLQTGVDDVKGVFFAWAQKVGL
# [7] = qHTS assay to identify inhibitors of the type 1 interferon - major histocompatibility complex class I in skeletal muscle: Counter screen cell viability and HiBit confirmation (AID 1347412); conditions: iHSKM muscle cells + IFN-b, HiBiT or CellTiter-Glo, 24 h; HiBiT; at 45.9 µM (top of the series); further: on the % scale 0 is the no-effect control and ±100 the full control effect; nearly all actives have a fitted effect of over 60% in size
# Outline: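 After 24 h with human IFN-beta (4 ng/ml) and compound titrations (top 46 uM final, 1:3, 12 points), HLA-B HiBit myoblasts were lysed for either Nano-Glo HiBiT luminescence or CellTiter Glo viability on paired plates.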
compound,measurement,setting,value
CC(C)C(N)C(=O)OCC(CO)OCn1cnc2c(=O)[nH]c(N)nc21 (centres undefined),Potency,[1],inactive
CC(C)C(=O)OC[C@@]1(N=[N+]=[N-])O[C@@H](n2ccc(N)nc2=O)[C@H](OC(=O)C(C)C)[C@@H]1OC(=O)C(C)C,outcome,[2],inactive
CN(C)CCNC(=O)c1cccn2c(=O)c3cc4ccccc4cc3nc12,activity,[3],3%
same,"activity change, negative = inhibition",[4],0.968% [at 12.7 µM]
same,activity,[5],3.48%
same,activity,[6],3.82%
O=C1NC(=O)C(c2c[nH]c3ccccc23)=C1c1c[nH]c2ccccc12,activity,[3],-38.2%
same,Potency,[4],30.6 µM (active)
same,activity,[5],-39.6%
same,activity,[6],-46.7%
CC(C)C(=O)OC[C@H]1O[C@@H](n2ccc(N)nc2=O)[C@](C)(F)[C@@H]1OC(=O)C(C)C,outcome,[2],inactive
O=C(NOCCO)c1ccc2cncn2c1Nc1ccc(I)cc1F,Potency,[1],inactive
N#Cc1ccc(-c2c(-c3ncn[nH]3)sc(N3CCOCC3)c2C#N)c(F)c1,"activity change, negative = inhibition",[7],-34.7% (inactive)
O=C1c2ccccc2-c2nc3nnnn3nc21 (tested in a mixture with another compound),activity,[3],-95.2%
same,Potency,[4],0.482 µM (active)
same,activity,[5],-67.5%
same,activity,[6],-24.7%
CC(C)n1cc(-c2ccc(Oc3ccccc3)cc2)c2c(N)ncnc21,activity,[3],-15%
same,"activity change, negative = inhibition",[4],-8.59%
same,activity,[5],-34.7%
same,activity,[6],-60.7%
O=C(Nc1cccc(Nc2cc(Nc3cccc(C(F)(F)F)c3)ncn2)c1)C1CC1,activity,[3],-58%
same,Potency,[4],21.5 µM (active)
same,activity,[5],-68.1%
same,activity,[6],-61.4%
S=c1ssc2c1CCC2,activity,[3],-2.41%
same,"activity change, negative = inhibition",[4],0%
same,activity,[5],-69.9%
same,activity,[6],-71%
